# Experiments:
# Test in all cases: DAPPL (digital affinity profiling via proximity ligation, sequencing); 10 mM Tris-HCl pH 7.5, 50 mM NaCl, 1 mM DTT, 4% glycerol, room temperature, 30 min; GST-TFs on glutathione beads, 16-mer random dsDNA library, 0.1% formaldehyde crosslink after washing; high values mean tight binding
# FLI1 = target: T1, FLI1 (Homo sapiens, UniProt Q01543 1-452); details: protein: recombinant; tags: N-terminal GST; dsDNA, one strand shown
# T1 sequence: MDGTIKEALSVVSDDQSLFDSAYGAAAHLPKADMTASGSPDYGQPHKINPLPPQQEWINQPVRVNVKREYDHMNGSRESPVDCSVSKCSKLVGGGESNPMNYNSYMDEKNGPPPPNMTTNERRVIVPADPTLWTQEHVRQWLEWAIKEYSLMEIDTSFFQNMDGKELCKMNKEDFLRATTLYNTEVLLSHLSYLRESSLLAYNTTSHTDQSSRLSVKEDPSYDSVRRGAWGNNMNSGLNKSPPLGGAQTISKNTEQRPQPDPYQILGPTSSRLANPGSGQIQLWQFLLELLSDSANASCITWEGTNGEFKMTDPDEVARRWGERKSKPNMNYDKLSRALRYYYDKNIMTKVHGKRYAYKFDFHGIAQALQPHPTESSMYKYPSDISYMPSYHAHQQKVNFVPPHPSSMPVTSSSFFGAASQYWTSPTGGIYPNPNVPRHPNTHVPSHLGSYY
# Summary of the method: (§1)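 After expression in yeast as GST fusions, human transcription factors were bound to glutathione beads, DNA-barcoded and mixed with a tag-only sample. The pools were incubated with 200 nmole of a 16-mer random double-stranded DNA library in Tris/NaCl/DTT/glycerol buffer (30 min, room temperature), washed and crosslinked with 0.1% formaldehyde. Proximity ligation with BsaI/T4 ligase ran for 1 h at 37 °C, before PCR amplification and sequencing on an Illumina NextSeq500. Binding signal is a hexamer's read frequency for a factor divided by its frequency for the tag-only sample.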
# ELK1 = target: T2, ELK1 (Homo sapiens, UniProt P19419 1-428); details: protein: recombinant; tags: N-terminal GST; dsDNA, one strand shown
# T2 sequence: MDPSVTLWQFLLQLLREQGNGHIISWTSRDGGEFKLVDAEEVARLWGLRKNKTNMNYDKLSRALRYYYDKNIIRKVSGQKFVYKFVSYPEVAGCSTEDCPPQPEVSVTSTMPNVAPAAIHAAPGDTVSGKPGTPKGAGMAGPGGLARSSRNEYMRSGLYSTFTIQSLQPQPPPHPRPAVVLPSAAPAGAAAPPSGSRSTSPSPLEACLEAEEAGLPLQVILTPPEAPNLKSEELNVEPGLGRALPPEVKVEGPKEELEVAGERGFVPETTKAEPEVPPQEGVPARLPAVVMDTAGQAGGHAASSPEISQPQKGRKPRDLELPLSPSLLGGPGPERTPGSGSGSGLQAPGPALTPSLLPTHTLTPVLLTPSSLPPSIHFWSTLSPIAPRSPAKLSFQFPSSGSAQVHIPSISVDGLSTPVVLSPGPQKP
# Summary of the method: as §1
# GABPA = target: T3, GABPA (Homo sapiens, UniProt Q06546 1-454); details: protein: recombinant; tags: N-terminal GST; dsDNA, one strand shown
# T3 sequence: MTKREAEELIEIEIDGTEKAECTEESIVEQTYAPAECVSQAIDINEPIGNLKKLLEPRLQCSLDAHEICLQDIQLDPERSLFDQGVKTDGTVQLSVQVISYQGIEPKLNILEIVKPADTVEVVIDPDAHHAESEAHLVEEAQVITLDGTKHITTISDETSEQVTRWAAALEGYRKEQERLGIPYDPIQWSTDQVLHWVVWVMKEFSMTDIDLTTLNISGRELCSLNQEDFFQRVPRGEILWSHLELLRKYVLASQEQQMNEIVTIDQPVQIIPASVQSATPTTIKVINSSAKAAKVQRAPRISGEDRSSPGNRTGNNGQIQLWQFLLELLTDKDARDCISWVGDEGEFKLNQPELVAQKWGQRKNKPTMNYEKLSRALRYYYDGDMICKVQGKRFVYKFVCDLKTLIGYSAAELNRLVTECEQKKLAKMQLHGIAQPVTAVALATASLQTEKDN
# Summary of the method: as §1
# ERG = target: T4, ERG (Homo sapiens, UniProt P11308 1-479); details: protein: recombinant; tags: N-terminal GST; dsDNA, one strand shown
# T4 sequence: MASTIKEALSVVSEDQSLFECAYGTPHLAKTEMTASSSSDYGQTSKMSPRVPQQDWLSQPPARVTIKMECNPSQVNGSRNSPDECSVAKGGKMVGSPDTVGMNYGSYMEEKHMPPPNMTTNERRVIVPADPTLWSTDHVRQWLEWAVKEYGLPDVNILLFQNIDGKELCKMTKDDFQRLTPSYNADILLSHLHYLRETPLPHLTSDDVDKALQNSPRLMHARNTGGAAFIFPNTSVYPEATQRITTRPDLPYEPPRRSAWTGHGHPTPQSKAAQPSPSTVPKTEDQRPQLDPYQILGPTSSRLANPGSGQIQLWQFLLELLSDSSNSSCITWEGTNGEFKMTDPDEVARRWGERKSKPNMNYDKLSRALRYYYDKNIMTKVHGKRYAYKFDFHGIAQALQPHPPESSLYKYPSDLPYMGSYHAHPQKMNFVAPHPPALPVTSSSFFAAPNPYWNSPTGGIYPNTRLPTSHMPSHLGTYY
# Summary of the method: as §1
# ELF1 = ELF1 (Homo sapiens, UniProt P32519 1-619); details: protein: recombinant; tags: N-terminal GST; dsDNA, one strand shown
# Chain of ELF1 (P32519 whole entry): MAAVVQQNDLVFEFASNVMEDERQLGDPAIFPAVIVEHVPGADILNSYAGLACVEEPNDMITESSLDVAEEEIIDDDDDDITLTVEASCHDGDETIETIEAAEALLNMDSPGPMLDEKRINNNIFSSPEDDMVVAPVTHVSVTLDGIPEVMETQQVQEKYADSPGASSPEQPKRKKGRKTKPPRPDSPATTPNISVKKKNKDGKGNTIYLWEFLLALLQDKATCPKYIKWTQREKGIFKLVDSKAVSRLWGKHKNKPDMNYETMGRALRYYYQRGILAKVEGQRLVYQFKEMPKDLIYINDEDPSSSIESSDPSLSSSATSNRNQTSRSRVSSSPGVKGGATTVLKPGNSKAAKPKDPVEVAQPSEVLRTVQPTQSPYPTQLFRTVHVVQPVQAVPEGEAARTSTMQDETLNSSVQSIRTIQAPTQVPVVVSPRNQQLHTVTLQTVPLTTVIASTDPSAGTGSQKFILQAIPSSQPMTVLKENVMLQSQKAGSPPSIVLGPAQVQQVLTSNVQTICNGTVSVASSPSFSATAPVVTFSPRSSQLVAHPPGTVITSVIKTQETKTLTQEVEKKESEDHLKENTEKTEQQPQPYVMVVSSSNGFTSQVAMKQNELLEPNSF
# Summary of the method: as §1
# EHF = target: T5, EHF (Homo sapiens, UniProt Q9NZC4 1-300); details: protein: recombinant; tags: N-terminal GST; dsDNA, one strand shown
# T5 sequence: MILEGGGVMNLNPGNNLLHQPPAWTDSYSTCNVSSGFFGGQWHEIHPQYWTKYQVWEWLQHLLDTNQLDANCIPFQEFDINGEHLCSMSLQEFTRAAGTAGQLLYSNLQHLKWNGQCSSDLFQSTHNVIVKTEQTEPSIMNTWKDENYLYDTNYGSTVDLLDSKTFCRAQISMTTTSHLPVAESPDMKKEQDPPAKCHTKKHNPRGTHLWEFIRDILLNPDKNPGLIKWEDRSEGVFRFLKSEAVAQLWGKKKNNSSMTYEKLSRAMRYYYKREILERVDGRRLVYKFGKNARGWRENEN
# Summary of the method: as §1
# SPI1 = SPI1 (Homo sapiens, UniProt P17947 1-270); details: protein: recombinant; tags: N-terminal GST; dsDNA, one strand shown
# Summary of the method: as §1
# SPIB = SPIB (Homo sapiens, UniProt Q01892 1-262); details: protein: recombinant; tags: N-terminal GST; dsDNA, one strand shown
# Chain of SPIB (Q01892 whole entry): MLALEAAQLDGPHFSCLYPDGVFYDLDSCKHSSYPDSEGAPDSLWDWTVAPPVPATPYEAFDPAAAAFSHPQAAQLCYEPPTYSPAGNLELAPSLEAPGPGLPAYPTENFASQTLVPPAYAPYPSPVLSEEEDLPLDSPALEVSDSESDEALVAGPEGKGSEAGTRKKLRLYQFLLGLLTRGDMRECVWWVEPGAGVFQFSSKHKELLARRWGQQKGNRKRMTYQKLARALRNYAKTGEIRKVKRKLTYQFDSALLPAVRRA
# Summary of the method: as §1
# ELK3 = target: T6, ELK3 (Homo sapiens, UniProt P41970 1-407); details: protein: recombinant; tags: N-terminal GST; dsDNA, one strand shown
# T6 sequence: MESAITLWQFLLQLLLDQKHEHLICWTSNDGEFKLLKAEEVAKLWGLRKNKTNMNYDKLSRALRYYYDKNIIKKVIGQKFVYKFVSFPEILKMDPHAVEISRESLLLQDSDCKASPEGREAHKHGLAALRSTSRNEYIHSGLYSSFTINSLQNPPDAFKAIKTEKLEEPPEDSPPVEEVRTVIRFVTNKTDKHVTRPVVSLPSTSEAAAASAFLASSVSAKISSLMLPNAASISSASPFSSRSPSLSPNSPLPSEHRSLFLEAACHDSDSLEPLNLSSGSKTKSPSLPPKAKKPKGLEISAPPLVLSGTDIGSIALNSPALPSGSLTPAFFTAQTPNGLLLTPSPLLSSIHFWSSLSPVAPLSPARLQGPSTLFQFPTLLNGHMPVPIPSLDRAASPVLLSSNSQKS
# Summary of the method: as §1
# FEV = target: T7, FEV (Homo sapiens, UniProt Q99581 1-238); details: protein: recombinant; tags: N-terminal GST; dsDNA, one strand shown
# T7 sequence: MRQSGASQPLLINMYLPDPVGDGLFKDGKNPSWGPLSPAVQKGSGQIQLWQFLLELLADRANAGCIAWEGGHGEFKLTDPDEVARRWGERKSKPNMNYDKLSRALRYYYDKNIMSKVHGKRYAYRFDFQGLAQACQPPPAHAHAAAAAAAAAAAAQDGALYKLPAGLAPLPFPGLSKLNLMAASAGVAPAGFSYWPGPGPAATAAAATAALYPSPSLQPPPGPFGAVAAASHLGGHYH
# Summary of the method: as §1
# ETV5 = ETV5 (Homo sapiens, UniProt P41161 1-510); details: protein: recombinant; tags: N-terminal GST; dsDNA, one strand shown
# Chain of ETV5 (P41161 whole entry): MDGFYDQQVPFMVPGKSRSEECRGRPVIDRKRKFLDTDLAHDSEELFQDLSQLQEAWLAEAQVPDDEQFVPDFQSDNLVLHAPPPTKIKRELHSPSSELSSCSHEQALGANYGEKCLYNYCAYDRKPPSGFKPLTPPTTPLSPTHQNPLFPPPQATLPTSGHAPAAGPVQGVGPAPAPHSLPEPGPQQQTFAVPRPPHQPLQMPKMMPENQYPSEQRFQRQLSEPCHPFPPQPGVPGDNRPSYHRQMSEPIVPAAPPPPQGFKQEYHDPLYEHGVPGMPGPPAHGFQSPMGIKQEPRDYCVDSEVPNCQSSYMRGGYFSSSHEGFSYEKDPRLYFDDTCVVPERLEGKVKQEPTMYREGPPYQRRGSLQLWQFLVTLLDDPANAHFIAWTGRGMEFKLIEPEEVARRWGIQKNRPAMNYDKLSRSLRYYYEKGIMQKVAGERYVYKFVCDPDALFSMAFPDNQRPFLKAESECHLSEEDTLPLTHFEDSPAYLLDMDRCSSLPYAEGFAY
# Summary of the method: as §1
# HSF1 = HSF1 (Homo sapiens, UniProt Q00613 1-529); details: protein: recombinant; tags: N-terminal GST; chain copies: 3; dsDNA, one strand shown
# Chain of HSF1 (Q00613 whole entry): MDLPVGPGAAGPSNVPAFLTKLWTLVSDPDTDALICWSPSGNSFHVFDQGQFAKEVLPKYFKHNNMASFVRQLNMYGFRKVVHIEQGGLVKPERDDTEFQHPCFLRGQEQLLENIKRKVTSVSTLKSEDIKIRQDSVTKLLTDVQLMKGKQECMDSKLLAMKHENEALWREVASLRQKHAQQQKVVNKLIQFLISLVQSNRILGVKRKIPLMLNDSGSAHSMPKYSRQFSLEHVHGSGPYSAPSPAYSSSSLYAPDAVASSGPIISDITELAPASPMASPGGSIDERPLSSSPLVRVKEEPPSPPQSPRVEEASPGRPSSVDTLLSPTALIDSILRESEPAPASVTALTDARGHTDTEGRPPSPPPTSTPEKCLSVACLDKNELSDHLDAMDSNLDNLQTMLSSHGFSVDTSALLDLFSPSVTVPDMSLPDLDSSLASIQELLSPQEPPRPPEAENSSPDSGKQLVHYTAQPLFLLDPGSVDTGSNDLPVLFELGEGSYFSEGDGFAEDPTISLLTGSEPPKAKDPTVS
# Summary of the method: as §1
# SPIC = target: T8, SPIC (Homo sapiens, UniProt Q8N5J4 1-248); details: protein: recombinant; tags: N-terminal GST; dsDNA, one strand shown
# T8 sequence: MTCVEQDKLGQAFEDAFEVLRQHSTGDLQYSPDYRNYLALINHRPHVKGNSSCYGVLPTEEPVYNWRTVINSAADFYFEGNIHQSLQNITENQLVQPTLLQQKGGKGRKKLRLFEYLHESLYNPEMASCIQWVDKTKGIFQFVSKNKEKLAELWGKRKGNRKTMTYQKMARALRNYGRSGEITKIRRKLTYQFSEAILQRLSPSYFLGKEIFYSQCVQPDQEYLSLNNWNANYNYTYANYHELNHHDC
# Summary of the method: as §1
# ELF4 = ELF4 (Homo sapiens, UniProt Q99607 1-663); details: protein: recombinant; tags: N-terminal GST; dsDNA, one strand shown
# Chain of ELF4 (Q99607 whole entry): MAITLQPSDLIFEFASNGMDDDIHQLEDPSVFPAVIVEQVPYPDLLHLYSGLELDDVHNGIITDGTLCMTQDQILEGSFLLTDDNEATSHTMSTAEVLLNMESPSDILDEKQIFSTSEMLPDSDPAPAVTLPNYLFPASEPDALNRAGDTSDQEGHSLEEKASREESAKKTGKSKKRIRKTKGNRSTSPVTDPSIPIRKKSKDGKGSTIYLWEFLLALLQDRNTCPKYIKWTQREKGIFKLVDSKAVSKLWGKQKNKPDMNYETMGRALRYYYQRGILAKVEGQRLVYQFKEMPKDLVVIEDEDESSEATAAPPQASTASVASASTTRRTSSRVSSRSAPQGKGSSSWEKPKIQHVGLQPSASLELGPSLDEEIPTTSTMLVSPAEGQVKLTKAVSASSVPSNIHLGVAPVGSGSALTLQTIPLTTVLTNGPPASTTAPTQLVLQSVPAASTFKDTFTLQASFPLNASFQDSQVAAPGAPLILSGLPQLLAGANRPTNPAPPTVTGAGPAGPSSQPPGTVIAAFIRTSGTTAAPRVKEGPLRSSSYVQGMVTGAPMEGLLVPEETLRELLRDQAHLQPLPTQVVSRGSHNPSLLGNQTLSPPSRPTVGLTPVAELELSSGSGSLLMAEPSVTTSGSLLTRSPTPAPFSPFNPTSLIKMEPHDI
# Summary of the method: as §1
# ELK4 = target: T9, ELK4 (Homo sapiens, UniProt P28324-2 1-405); details: protein: recombinant; tags: N-terminal GST; dsDNA, one strand shown
# T9 sequence: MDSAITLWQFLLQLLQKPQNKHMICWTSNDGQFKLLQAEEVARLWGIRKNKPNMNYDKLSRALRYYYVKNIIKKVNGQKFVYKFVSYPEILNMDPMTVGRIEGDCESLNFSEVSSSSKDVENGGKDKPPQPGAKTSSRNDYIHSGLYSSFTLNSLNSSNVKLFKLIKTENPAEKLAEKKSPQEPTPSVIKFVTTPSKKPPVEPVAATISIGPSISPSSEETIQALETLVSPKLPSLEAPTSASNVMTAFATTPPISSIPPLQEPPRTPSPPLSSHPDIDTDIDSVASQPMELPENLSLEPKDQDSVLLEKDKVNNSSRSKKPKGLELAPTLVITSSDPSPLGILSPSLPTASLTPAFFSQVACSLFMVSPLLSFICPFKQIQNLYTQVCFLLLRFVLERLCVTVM
# Summary of the method: as §1
# ETV2 = target: T10, ETV2 (Homo sapiens, UniProt O00321 1-342); details: protein: recombinant; tags: N-terminal GST; dsDNA, one strand shown
# T10 sequence: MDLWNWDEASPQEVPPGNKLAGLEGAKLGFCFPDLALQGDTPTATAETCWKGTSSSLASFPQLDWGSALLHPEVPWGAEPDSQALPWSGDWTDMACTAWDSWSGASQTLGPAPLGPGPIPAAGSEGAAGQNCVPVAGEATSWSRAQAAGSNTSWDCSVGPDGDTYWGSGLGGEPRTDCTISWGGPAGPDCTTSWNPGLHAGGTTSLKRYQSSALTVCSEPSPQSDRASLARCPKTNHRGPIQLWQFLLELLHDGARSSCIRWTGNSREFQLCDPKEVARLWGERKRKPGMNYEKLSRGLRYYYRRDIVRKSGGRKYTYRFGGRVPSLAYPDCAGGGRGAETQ
# Summary of the method: as §1
# ELF3 = target: T11, ELF3 (Homo sapiens, UniProt P78545 1-371); details: protein: recombinant; tags: N-terminal GST; dsDNA, one strand shown
# T11 sequence: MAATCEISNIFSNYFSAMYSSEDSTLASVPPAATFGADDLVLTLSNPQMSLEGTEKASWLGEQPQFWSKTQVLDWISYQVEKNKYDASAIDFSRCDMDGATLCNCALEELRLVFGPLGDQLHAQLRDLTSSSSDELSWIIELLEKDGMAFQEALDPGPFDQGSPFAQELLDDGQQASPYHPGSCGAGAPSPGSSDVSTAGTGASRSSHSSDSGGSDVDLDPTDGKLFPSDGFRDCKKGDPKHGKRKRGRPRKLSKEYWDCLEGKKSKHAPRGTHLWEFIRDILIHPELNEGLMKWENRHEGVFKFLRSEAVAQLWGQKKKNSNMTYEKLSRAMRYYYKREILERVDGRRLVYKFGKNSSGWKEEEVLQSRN
# Summary of the method: as §1
# CRX = CRX (Homo sapiens, UniProt O43186 1-299); details: protein: recombinant; tags: N-terminal GST; dsDNA, one strand shown
# Chain of CRX (O43186 whole entry): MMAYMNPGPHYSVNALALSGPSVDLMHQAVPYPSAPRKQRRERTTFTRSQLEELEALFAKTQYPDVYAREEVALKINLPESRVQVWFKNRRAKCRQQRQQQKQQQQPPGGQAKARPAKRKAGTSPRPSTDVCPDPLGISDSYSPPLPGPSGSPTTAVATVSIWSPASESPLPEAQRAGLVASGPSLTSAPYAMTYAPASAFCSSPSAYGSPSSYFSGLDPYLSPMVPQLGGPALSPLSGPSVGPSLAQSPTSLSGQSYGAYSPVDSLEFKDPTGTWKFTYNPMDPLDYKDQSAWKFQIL
# Summary of the method: as §1
# ETV1 = ETV1 (Homo sapiens, UniProt P50549 1-477); details: protein: recombinant; tags: N-terminal GST; dsDNA, one strand shown
# Chain of ETV1 (P50549 whole entry): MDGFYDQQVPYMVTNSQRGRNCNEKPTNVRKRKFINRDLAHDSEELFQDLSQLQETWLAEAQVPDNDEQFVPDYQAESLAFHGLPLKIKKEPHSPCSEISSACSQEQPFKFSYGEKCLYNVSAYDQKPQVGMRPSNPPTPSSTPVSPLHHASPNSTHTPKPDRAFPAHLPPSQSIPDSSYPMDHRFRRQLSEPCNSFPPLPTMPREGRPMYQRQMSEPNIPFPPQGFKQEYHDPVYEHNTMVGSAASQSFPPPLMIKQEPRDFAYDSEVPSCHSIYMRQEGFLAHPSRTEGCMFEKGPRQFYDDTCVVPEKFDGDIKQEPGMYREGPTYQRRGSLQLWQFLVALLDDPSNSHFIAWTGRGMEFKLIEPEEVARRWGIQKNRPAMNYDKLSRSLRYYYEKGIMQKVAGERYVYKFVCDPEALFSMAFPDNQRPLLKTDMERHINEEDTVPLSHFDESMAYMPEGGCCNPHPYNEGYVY
# Summary of the method: as §1
sequence,measurement,setting,value
CCCCCA,binding signal,FLI1,"1.23 fold enrichment (6-mer frequency, TF over GST control)"
same,binding signal,ELK1,"1.18 fold enrichment (6-mer frequency, TF over GST control)"
same,binding signal,GABPA,"1.23 fold enrichment (6-mer frequency, TF over GST control)"
same,binding signal,ERG,"1.17 fold enrichment (6-mer frequency, TF over GST control)"
same,binding signal,ELF1,"1.2 fold enrichment (6-mer frequency, TF over GST control)"
same,binding signal,EHF,"1.27 fold enrichment (6-mer frequency, TF over GST control)"
same,binding signal,SPI1,"1.23 fold enrichment (6-mer frequency, TF over GST control)"
same,binding signal,SPIB,"1.27 fold enrichment (6-mer frequency, TF over GST control)"
same,binding signal,ELK3,"1.06 fold enrichment (6-mer frequency, TF over GST control)"
same,binding signal,FEV,"1.21 fold enrichment (6-mer frequency, TF over GST control)"
same,binding signal,ETV5,"1.19 fold enrichment (6-mer frequency, TF over GST control)"
same,binding signal,HSF1,"1.06 fold enrichment (6-mer frequency, TF over GST control)"
same,binding signal,SPIC,"1.16 fold enrichment (6-mer frequency, TF over GST control)"
same,binding signal,ELF4,"1.2 fold enrichment (6-mer frequency, TF over GST control)"
same,binding signal,ELK4,"1.19 fold enrichment (6-mer frequency, TF over GST control)"
same,binding signal,ETV2,"1.4 fold enrichment (6-mer frequency, TF over GST control)"
same,binding signal,ELF3,"1.3 fold enrichment (6-mer frequency, TF over GST control)"
same,binding signal,CRX,"1.02 fold enrichment (6-mer frequency, TF over GST control)"
same,binding signal,ETV1,"1.18 fold enrichment (6-mer frequency, TF over GST control)"

# — article PMC7862700, “An all-to-all approach to the identification of sequence-specific readers for epigenetic DNA modifications on cytosine”
